Measurements taken from ChEMBL document CHEMBL4513216, “Probing the Open Global Health Chemical Diversity Library for Multistage-Active Starting Points for Next-Generation Antimalarials” (ACS Infect Dis, 2020).
The whole screen tested about 68,000 compounds, of which about 2,700 (4%) showed an effect of 50% or more. The sample holds strong results, similar compounds and a random draw of the others, so the mix is not that of the screen.

The compounds below were run on Plasmodium berghei (assay: Screen against P. berghei liver stage (PbLuc), transformed with Luciferase, at 2uM). Conditions: tested at 2 uM.
Type: functional, HepG2

SMILES | INHIBITION [%]
O=C(CN1CCCC(c2ncc[nH]2)C1)NCCCN1CCCCCC1=O (configuration not stated) | -21.61
COCCCNC1CCCN(c2ccc(C)nn2)C1 (configuration not stated) | -73.41
CS(=O)(=O)N1CCCC1c1ccnc2nccn12 (configuration not stated) | 12.35
CCS(=O)(=O)CC(=O)Nc1ccccc1N1CCc2ccccc21 | 6.07
O=C(c1cncc(NCC2COc3ccccc3C2)n1)N1CCCC1 (configuration not stated) | 50.3
c1ccc(CCN2CCCC(c3ccnc4nccn34)C2)cc1 (configuration not stated) | 32.74
Cc1noc2nc(C3CCCN(Cc4cccnc4)C3)cc(C(F)F)c12 (configuration not stated) | 39.06
CCNC(=O)NC(=O)CN1CCOC(c2cccc(Br)c2)C1 (configuration not stated) | 16.72
Cc1ncsc1C(=O)NC1CCN(Cc2ccc(C(N)=O)cc2)CC1 | -2.82
COc1cccc([C@H]2CN(C(C)=O)[C@@H]3CCN(Cc4ccsc4)C[C@H]23)c1 | -24.17
COc1ccc(CNCc2ccnc(N3CCCCC3)c2)cc1OC | 30.91
CN(Cc1ccco1)C[C@@H]1OC[C@H]2CN(Cc3nccs3)CC[C@H]21 | 59.03
Cc1ccc(C2CCCCCN2CCNS(C)(=O)=O)o1 (configuration not stated) | 48.21
Cc1cc(C[S+]([O-])CC(=O)NCC(C)C)no1 (configuration not stated) | -10.66
Cc1oc(NC(=O)C(C)N2CCN(CCO)CC2)c(C#N)c1C (configuration not stated) | 51.08
Cc1nc(N2CCN(S(C)(=O)=O)CC2)cc(-n2cnc(C)c2C)n1 | 43.32
Cc1nc2c(C)cccc2cc1C(=O)N1CCC2(CCN(C)CC2)C1 | -30.77
COc1ccc(OC)c(-c2nc(CN(C)Cc3nncn3C)c(C)o2)c1 | -5.6
COc1cccc(C(=O)N2CC[C@@H]3[C@H](CC2)N(C)CCS3(=O)=O)c1 | -14.21
Cn1c(C2CC2)nc2c1CCN(CCOc1ccccc1C#N)C2 | -16.16
Cn1ncc2c1C(COCC1CC1)CN(S(=O)(=O)C1CC1)C2 (configuration not stated) | 3.63
Cc1nc(N(C)Cc2cccc(O)c2)nc2cc(S(C)(=O)=O)ccc12 | 33.4
c1ccc2oc(CCCN3CCOC(Cn4cncn4)C3)nc2c1 (configuration not stated) | 53.11

SMILES | INHIBITION [%]
CCC[C@@H]1CN(C(=O)c2c(F)ccc(C)c2Cl)C[C@H]1C(=O)O | 2.3
CC(C)N(CC(N)=O)CC(=O)NCCc1c(F)cccc1F | 37.18
CCCn1cc(C(=O)NC(C)c2c(C)nn(CC)c2C)c(C)n1 (configuration not stated) | 51.19
Cn1cnnc1S(=O)(=O)C1CCN(C(=O)c2ccco2)CC1 | 31.78
N#Cc1cccc(CN2CC3(CCCCN3c3cccnc3)CC2=O)c1 (configuration not stated) | 12.57
CC(C)NCC1(O)CCCN(CCC2CCCCC2)C1=O (configuration not stated) | 25.35
O=C(NCc1nnc2n1CCCCC2)N1CCc2sccc2C1 | 32.11
CC(C)COC(C)C(=O)N1CCCC1 (configuration not stated) | 52.6
CCCNC(=O)c1nn(CC)cc1Cl | -40.28
NC(=O)Cn1c(SCc2noc(-c3ccsc3)n2)nnc1C1CC1 | -2.44
Cn1c(CO)cnc1SC1CCCN(c2ccccc2F)C1=O (configuration not stated) | 15.82
CN(C(=O)CCNC(=O)C1COc2ccccc21)c1ccccc1 (configuration not stated) | -0.3
O=C(Cc1cccnc1)N1CCCC(n2cncn2)C1 (configuration not stated) | -7.82
O=C(CCC(F)(F)F)N1CCCC2(CCC(=O)N(CC3CC3)C2)C1 (configuration not stated) | -6.04
COc1cccc(CNC(=O)N2CCCC(Cn3cc(CN)nn3)C2)c1 (configuration not stated) | 76.82
CCNc1nc(C)c(C(=O)N2CCC(C(O)Cc3ccccc3)CC2)s1 (configuration not stated) | 15.73
O=C(CN1CCCC(O)C1)NC(=O)NCc1cccs1 (configuration not stated) | -4.29
N[C@H]1CN(C(=O)Cc2cc(F)cc(Cl)c2)C[C@@H]1C1CC1 | 55.39
COc1nccnc1N1CCCC2(C1)C(=O)N(C)c1ccccc12 (configuration not stated) | -8.8
O=C(NCc1cccc(F)c1F)c1cc(CN2CCCC(O)C2)on1 (configuration not stated) | -81.33
CN(C)C(=O)CCCNC(=O)C(c1cccc(F)c1)N(C)C (configuration not stated) | -4.92
COCc1ncc(CN2CCC3(CCNC(=O)CC3)CC2)cn1 | 53.55
Cc1nc(C)c(CC(=O)N2C[C@H]3CC[C@@H](C2)N(CC2CC2)C3)s1 | -38.36

SMILES | INHIBITION [%]
CCC(C(=O)N(C)Cc1cc(COC)[nH]n1)n1cccn1 (configuration not stated) | 19.12
O=C(NCCc1cscn1)c1coc(CN2CCOCC2)c1 | -0.28
CCC(CC)n1nc(C)cc1NC(=O)CC1CCOCC1 | -28.5
O=C(COc1ccc2cccnc2c1)N1CCN[C@H]2CS(=O)(=O)C[C@H]21 | -7.4
O=C(NCc1cn2cccnc2n1)C1CC(=O)N(Cc2cccnc2)C1 (configuration not stated) | -23.46
CN1CCCCC1c1ncc2c(n1)CCN(Cc1ccc(F)cc1)C2 (configuration not stated) | 19.06
CC(NC(=O)c1ccoc1)C(=O)N(C)Cc1ccsc1 (configuration not stated) | -56.89
CCN1CCC(CNC(=O)C2(c3ccc(F)cc3)CC2)C1 (configuration not stated) | 20.41
CCOC(=O)N1CCC(Oc2ccc(C(F)(F)F)cn2)CC1 | 30.98
CCC(=O)N1CCCC(Cn2cc(-c3ccc(F)cc3)nn2)C1 (configuration not stated) | -27.82
Cc1cc(C)c(CNC(=O)CC2CCCO2)c(=O)[nH]1 (configuration not stated) | -36.34
COc1c(C)cnc(CNC(=O)CCOCc2ccccc2)c1C | 65.76
CC(=O)NC[C@H]1C[C@@H]2CCN1C[C@@H]2c1cc(-c2cccs2)nn1C | 35.89
Cc1cc(N(C)C)nc(NC2CCc3nc(C)nn3C2)n1 (configuration not stated) | 13.28
CCCN1CCC(c2nc3ccc(NCc4ccccc4)cn3n2)CC1 | 54.65
Cc1nn(C)c(Oc2ccc(Cl)cc2)c1CN1CC[C@H](CO)[C@@H](O)C1 | 43.44
O=C(O)c1csc(S(=O)(=O)N2CCCc3cccc(OC(F)F)c32)c1 | -58.31
Cc1nccn1-c1nccnc1C1CCCN(C)C1 (configuration not stated) | 1.75
Cc1nn(C)c(N2CCOCC2)c1CNCc1ccc2c(c1)OCO2 | 18.01
CS(=O)(=O)c1ccc(C(=O)NCCNc2ncccn2)cc1 | 35.65
c1cc(-c2cnccn2)cc(-c2ccn(CCN3CCCC3)n2)c1 | 6.07
